Compound activity deposited in PubChem by National Center for Advancing Translational Sciences (NCATS).
Hits are enriched below; roughly 5.6% of the tested compounds scored in any of these assays.
RORgamma inh = qHTS for inhibitors of ROR gamma transcriptional activity | Potency, µM (top dose mostly 53.6 µM), actives largely listed as inhibitors | actives 5.4% (n = 310,000) | Drosophila S2 Gal4-RORgamma UAS-luciferase reporter, 20 h | Nuclear receptor ROR-gamma (Mus musculus), P51450 | AID 2551, 2010; also: nearly all actives have a fitted effect of over 60% in size
Target sequence (P51450 whole entry, looked up, the tested form may be a part): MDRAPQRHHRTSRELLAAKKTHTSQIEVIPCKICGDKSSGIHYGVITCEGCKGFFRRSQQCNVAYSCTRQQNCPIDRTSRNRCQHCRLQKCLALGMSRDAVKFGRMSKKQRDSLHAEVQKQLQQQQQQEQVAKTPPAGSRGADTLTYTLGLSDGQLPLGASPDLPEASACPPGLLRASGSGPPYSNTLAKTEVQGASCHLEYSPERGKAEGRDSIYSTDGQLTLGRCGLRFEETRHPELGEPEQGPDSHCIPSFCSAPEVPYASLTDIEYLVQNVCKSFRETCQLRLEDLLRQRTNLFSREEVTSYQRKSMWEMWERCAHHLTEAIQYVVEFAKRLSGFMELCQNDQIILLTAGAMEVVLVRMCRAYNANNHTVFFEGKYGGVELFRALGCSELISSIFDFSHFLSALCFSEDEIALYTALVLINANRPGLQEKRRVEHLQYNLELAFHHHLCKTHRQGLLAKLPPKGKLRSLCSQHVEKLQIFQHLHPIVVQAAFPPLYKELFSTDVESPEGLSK
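Read-out: Photinus luciferase luminescence; inhibitors lower reporter signal. Insect Schneider cells with Gal4-ROR gamma fusion under metallothionein promoter, UAS reporter; 700 uM final copper sulfate induction, 20 hr, ambient temperature.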
PKM2 activator = qHTS Assay for Activators of Human Muscle isoform 2 Pyruvate Kinase; Potency, µM (titrated, usually from 57.5 µM), hits mostly activators; actives 0.34% (n = 260,000); purified PKM2, Kinase-Glo ATP luminescence, activation; response scale: 0% is enzyme alone, no compound; Pyruvate kinase PKM (Homo sapiens), P14618; also: nearly all actives have a fitted effect of over 55% in size
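ATP formation by purified human PK-M2, quantified via coupled luciferase luminescence after 1 h at room temperature with 0.1 mM ADP and 0.5 mM PEP final.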
CtBP-E1A inh = qHTS Assay for Inhibitors of the CtBP/E1A Interaction; CtBP / adenovirus E1A interaction (AlphaScreen); AlphaScreen GST-E1A/His-CtBP binding, 1536-well; active compounds read low; activity change, % (test concentration not listed); actives 0.49% (n = 340,000); in the data active = activity change below about -65%; inconclusive = mostly about -30% to -63%
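GST-E1A and His-tagged CtBP (125 nM each as 5X stock) were preincubated with pin-transferred compound for 2 h at 37 °C in the dark, then glutathione donor and nickel acceptor beads were added for 1 h before AlphaScreen reading.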
Six1-Eya2 blk = qHTS Assay for Inhibitors of the Six1/Eya2 Interaction | Homeobox protein SIX1 (Homo sapiens) + Protein phosphatase EYA2 (Homo sapiens), … | AlphaScreen GST-Six1/His-Eya2 binding, biochemical; active compounds read low | activity change, % (no concentration beside the values) | actives 0.56% (n = 360,000) | AID 651725, 2012; in the data active = activity change below about -65%; inconclusive = mostly about -30% to -63%
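AlphaScreen luminescence read after one hour at 37 °C in darkness. Pin-transferred compounds met GST-Six1 and His-Eya2 protein (5X stock 250 nM/500 nM) plus glutathione donor and Ni-chelate acceptor beads (5X, 50 ug/mL).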
Gal4-VP16 FLuc = VP16 counterscreen qHTS for inhibitors of ROR gamma transcriptional activity. actives 3.5% (n = 310,000). AID 2546, 2010. Drosophila S2 Gal4-VP16 UAS-luciferase, luminescence, 20 h. Potency, µM (titrated, usually from 53.6 µM), most hits filed as inhibitors;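 also: Gal4-VP16 expression switched on by copper sulfate through the metallothionein promoter; nearly all actives have a fitted effect of over 50% in size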
Numbers stand for hits; [ ] = remark or other dose. Unless noted, calls follow the shape of the dose curve; as a rule, active = well fitted curve in the direction sought with a large enough effect; inconclusive = small, poorly fitted or top-dose-only effect, or another doubt; inactive = no such curve, though single readings can be large; an effect the other way counts as inactive or inconclusive.

`Cc1sc(C(C2C(=O)CC(C)(C)CC2=O)C2C(=O)CC(C)(C)CC2=O)cc1[N+](=O)[O-]` gave RORgamma inh inconclusive, PKM2 activator 18µM, Six1-Eya2 blk inactive and Gal4-VP16 FLuc inconclusive.
Screening Cc1nnc(NC(=O)c2nc(S(=O)(=O)Cc3ccccc3)ncc2Cl)s1 returned RORgamma inh 7.9µM, CtBP-E1A inh inactive, Six1-Eya2 blk inactive and Gal4-VP16 FLuc 13µM.
`COc1ccc(C(O)C2=CCCC2=O)cc1` (stereo not drawn) gave RORgamma inh inactive and Gal4-VP16 FLuc inactive.
COC(=O)c1cn(-c2nc3ccccc3s2)nn1 was read as CtBP-E1A inh inactive and Six1-Eya2 blk inactive.
CCOc1ccc(-c2nnc(SCC(=O)N3CCNC3=O)o2)cc1 was read as CtBP-E1A inh inactive and Six1-Eya2 blk inactive.
CC(c1ccccc1)n1cnc2ccccc21 (stereo not drawn) was read as RORgamma inh 13µM, PKM2 activator inactive, CtBP-E1A inh inactive, Six1-Eya2 blk inactive and Gal4-VP16 FLuc inactive.
`Cc1ccc(-c2nc3ccccc3s2)cc1NC(=S)NC(=O)/C=C/c1ccco1` gave RORgamma inh 3.98µM, PKM2 activator inactive, CtBP-E1A inh inactive, Six1-Eya2 blk inconclusive and Gal4-VP16 FLuc 10µM.
For CCS(=O)(=O)c1ncc(CO)n1CCc1ccccc1 the results were RORgamma inh inactive, PKM2 activator inactive[11.5 µM], CtBP-E1A inh inactive, Six1-Eya2 blk inactive and Gal4-VP16 FLuc inactive.
Oc1c(C(Nc2nc3ccccc3s2)c2ccco2)ccc2cccnc12 (stereo not drawn) was read as RORgamma inh 2.51µM, PKM2 activator inactive, CtBP-E1A inh inactive, Six1-Eya2 blk -72.7 and Gal4-VP16 FLuc 5.62µM.
O=C(CCl)N(c1ccccc1)c1c[nH]c2ccccc12 was read as RORgamma inh 14.1µM, PKM2 activator inactive, CtBP-E1A inh inactive, Six1-Eya2 blk inactive and Gal4-VP16 FLuc inconclusive.
`Cc1[nH]n(C(N)=S)c(=O)c1N=Nc1cc(C(F)(F)F)ccc1Cl` gave RORgamma inh 0.56µM, CtBP-E1A inh inactive, Six1-Eya2 blk inactive and Gal4-VP16 FLuc inconclusive.
O=C(NNS(=O)(=O)c1ccc(F)cc1)C1CCN(Cc2cccc(F)c2)CC1 was read as RORgamma inh inactive, PKM2 activator inactive, CtBP-E1A inh inactive, Six1-Eya2 blk inactive and Gal4-VP16 FLuc inactive.
For O=C(NN=Cc1cc([N+](=O)[O-])ccc1O)c1cccc2ccccc12 the results were CtBP-E1A inh inactive and Six1-Eya2 blk -92.
For CC(=O)OC1(C(C)=O)CCC2C3CC(Cl)C4=CC(=O)CCC4(C)C3CCC21C (stereo not drawn) the results were CtBP-E1A inh inactive and Six1-Eya2 blk inactive.
Screening COc1ccc(-c2nc(CS(=O)CC(=O)NCc3ccc4c(c3)OCO4)c(C)o2)cc1 (stereo not drawn) returned RORgamma inh 11µM, PKM2 activator inactive, CtBP-E1A inh inactive, Six1-Eya2 blk inactive and Gal4-VP16 FLuc inactive.
Screening COc1ccccc1/C=C/C(=O)OCC(=O)N1CCc2ccccc21 returned CtBP-E1A inh inactive and Six1-Eya2 blk inactive.
For O=C(CN1CCOc2ccccc21)NCc1ccco1 the results were RORgamma inh inactive, PKM2 activator inactive, CtBP-E1A inh inactive, Six1-Eya2 blk inactive and Gal4-VP16 FLuc inactive.
Screening Cc1onc(-c2ccccc2)c1C(=O)Nc1nnc(CC(C)C)s1 returned RORgamma inh inactive, PKM2 activator inactive, CtBP-E1A inh inactive, Six1-Eya2 blk inactive and Gal4-VP16 FLuc inactive.
For CC(C)c1ccc(/C=N/NC(=O)c2ccccc2Cl)cc1 the results were RORgamma inh inconclusive, PKM2 activator inactive, CtBP-E1A inh inactive, Six1-Eya2 blk inactive and Gal4-VP16 FLuc inactive.
CC1=NN(c2ccc(C(=O)O)cc2)C(=O)/C1=C\c1ccc(OC(=O)c2cccs2)cc1 was read as RORgamma inh 11.2µM, PKM2 activator inactive, Six1-Eya2 blk inconclusive and Gal4-VP16 FLuc inactive.
